Compound activity (PubChem)
Shown are actives, neighbours in structure and some others; about 3% of the full set was active somewhere.
PMP22 txn prim – Cell-based coincidence reporter assay to measure PMP22 gene transcription in S16 Pmp22-F2sN cells - Primary screen | S16 Pmp22-F2sN Schwann cells, FLuc/NLuc coincidence luminescence, 24 h | Potency, µM (top dose mostly 57.5 µM), actives largely listed as inhibitors | hit rate 2% among 43,000 | AID 1508649, 2021; active = clear falling dose curves in both reporters; inconclusive = both reporters move, but less clearly or upward; inactive = either reporter flat; the % is the NLuc reporter signal
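qHTS, 1536-well. Cells seeded, compounds added by pin tool, 24 h 37C. Nano-Glo reagent 1 (lysis/FLuc), 10 min RT, read; Stop&Glo, 10 min RT, read NLuc.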
p53null 32C kill – qHTS Screen for Compounds that Selectively Target Cancer Cells with p53 Mutations: Cytotoxicity of p53 Null Cells at the Permissive Temperature. H1299-neo p53 null cells, ATP luminescence, 24 h, 32C. Potency, µM (highest dose often 46.1 µM), usual class: cytotoxic. hit rate 0.62% among 55,000; note: nearly all actives have a fitted effect of over 55% in size
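ATP-content luminescence in p53-null H1299-neo cells after 24 h compound exposure (up to 46 uM) at 32C permissive temperature; 0% and 100% killing set by DMSO and 100 uM tamoxifen; Hill-equation AC50.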
pS6 MEF inh – Acumen qHTS Assay for Inhibitors of the mTORC1 Signaling Pathway in MEF (Tsc2-/-, p53-/-) Cells: Sytravon; Tsc2-/- p53-/- MEF, phospho-rpS6 immunofluorescence/PI, 24 h; Potency, µM (series often up to 38.3 µM), actives largely listed as inhibitors; hit rate 0.78% among 44,000; AID 493208, 2011; note: nearly all actives have a fitted effect of over 50% in size
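Cell-based qHTS: Tsc2-/- p53-/- MEF, 24 h cpd, 37 °C; fix/perm, anti-phospho-S6 Alexa-488 + PI; Acumen 488 nm scan; pS6/PI ratio, % positive cells; rapamycin 7.5 nM = inhibition ref; PI count = viability.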
S16 F2sN tox – Cell viability qHTS assay in S16 Pmp22-F2sN cells; S16 Pmp22-F2sN Schwann cells (luciferase reporters placed in the Pmp22 gene) viability, CellTiter-Glo, 24 h; AID 1508642, 2021; Potency, µM (highest dose often 57.5 µM), actives largely listed as cytotoxic; hit rate 0.48% among 43,000; note: nearly all actives have a fitted effect of over 65% in size
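Seed 500-1,000 S16 Pmp22-F2sN cells per well in phenol-red-free DMEM with 10% heat-inactivated FBS; pin-add 23 nL compound; incubate 24 h at 37C; add CellTiter-Glo, wait 15 min protected from light; read luminescence.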
p53null 39C tox – qHTS Screen for Compounds that Selectively Target Cancer Cells with p53 Mutations: Cytotoxicity of p53 Null Cells at the Nonpermissive Temperature; H1299 p53-null (neo) cells, 39C, ATPlite viability, 24 h; Potency, µM (highest dose often 46.1 µM), usual class: cytotoxic; hit rate 0.97% among 55,000; note: nearly all actives have a fitted effect of over 50% in size
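ATP-luminescence viability readout (ATPlite, 20 min RT) after 24 hr compound treatment at 39C of H1299-neo or H1299-p53A138V cells; titration up to 46 uM; normalized to DMSO and 100 uM tamoxifen; Hill-fit AC50.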
OvCa metastasis – Primary qHTS assay for Inhibitors of ovarian cancer metastasis using an organotypic tumor microenvironment (TME) model. AID 1963576, 2024. SKOV3ip1-GFP adhesion/invasion on 3D omental model, fluorescence. Potency, µM (highest dose often 45.8 µM), actives largely listed as inhibitors. hit rate 0.1% among 46,000; note: nearly all actives have a fitted effect of over 65% in size
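A 3D layer of primary human omental fibroblasts, mesothelial cells, fibronectin and collagen I, grown 48 hr, received SKOV3ip1-GFP cells in serum-free medium plus compounds at 0.36-46 umol/L. After 2 hr RT and 16 hr 37 C, fixed adherent GFP cells were counted; normalized to DMSO and tomatine.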
A number is an active result. Unless noted, calls come from the whole dose curve; as a rule, active = well fitted curve in the direction sought with a large enough effect; inconclusive = small, poorly fitted or top-dose-only effect, or another doubt; inactive = no such curve, though single readings can be large; an effect the other way counts as inactive or inconclusive.

For CC(=O)N(Cc1cccnc1)c1nc2ccc(F)cc2s1 the results were PMP22 txn prim inactive, p53null 32C kill inactive, pS6 MEF inh inactive, S16 F2sN tox inactive, p53null 39C tox inactive and OvCa metastasis inactive.
Cc1cnc(Nc2ccc(CN3CCOCC3)cc2)nc1Nc1cccc(S(=O)(=O)NC(C)(C)C)c1 was read as OvCa metastasis inactive.
COC(=O)c1cccc(NC(=O)c2nsc3ccccc23)c1 was read as PMP22 txn prim inactive, p53null 32C kill 3.16µM, pS6 MEF inh inactive, S16 F2sN tox inactive, p53null 39C tox 7.08µM and OvCa metastasis inconclusive.
For O=C(Cn1cc(C(=O)c2ccco2)c2ccccc21)Nc1ccccc1Cl the results were PMP22 txn prim inconclusive, p53null 32C kill inactive, pS6 MEF inh inconclusive, S16 F2sN tox inactive, p53null 39C tox inactive and OvCa metastasis inactive.
For CC(=O)c1ccc(NC(=O)c2nc3ccccc3n(C)c2=O)cc1 the results were PMP22 txn prim inactive, p53null 32C kill 2µM, pS6 MEF inh inactive, S16 F2sN tox inactive, p53null 39C tox inactive and OvCa metastasis inactive.
Screening Cn1c(=O)c(Oc2ccc(F)cc2F)cc2cnc(NC3CCOCC3)nc21 returned OvCa metastasis inactive.
For Nc1ncnc2nc(-c3ccc(N4CCOCC4)nc3)cc(-c3cccc(Br)c3)c12 the results were OvCa metastasis inactive.
`C=CCNc1c(O)cc2c(O)c1C[C@@H](C)C[C@H](OC)[C@@H](O)[C@@H](C)C=C(C)[C@H](OC(N)=O)[C@@H](OC)C=CC=C(C)C(=O)N2` gave OvCa metastasis inactive.
Screening N#Cc1ccc(NC(=O)Nc2ccccc2Br)c2n[nH]nc12 returned OvCa metastasis inactive.
CN(C)CCOc1ccc(C(=C(CCCl)c2ccccc2)c2ccccc2)cc1 was read as OvCa metastasis inactive.
For Cc1ccc(C)c(N2CCN(C(=O)C(C)n3nc(C)c4sc5ccccc5c4c3=O)CC2)c1 (stereo not given) the results were PMP22 txn prim inactive, p53null 32C kill inactive, pS6 MEF inh inactive, S16 F2sN tox inactive, p53null 39C tox inactive and OvCa metastasis inactive.
`COc1cc(O)c2c(c1)C1OC1C[C@H](O)[C@H](O)C(=O)C=CC[C@H](C)OC2=O` (stereo not given in full) gave OvCa metastasis inactive.
For CCOc1ccc(C(=O)Nc2onc3c2CCCC3)cc1 the results were PMP22 txn prim inconclusive, p53null 32C kill 6.31µM, pS6 MEF inh inactive, S16 F2sN tox inactive, p53null 39C tox 3.98µM and OvCa metastasis inactive.
Screening CCNC(=O)c1c(NC(=O)c2nc(S(=O)(=O)CC)ncc2Cl)sc2c1CCCC2 returned PMP22 txn prim 4.5µM, p53null 32C kill inactive, pS6 MEF inh inconclusive, S16 F2sN tox 4.5µM, p53null 39C tox 25µM and OvCa metastasis inconclusive.
Screening Cc1cc(C)c(S(=O)(=O)NCC(c2ccco2)S(=O)(=O)c2cccs2)c(C)c1 (stereo not given) returned PMP22 txn prim inconclusive, p53null 32C kill inactive, pS6 MEF inh inactive, S16 F2sN tox 17.8µM, p53null 39C tox inactive and OvCa metastasis inactive.
`CCc1ccc(C2=CC(c3cccc(OC)c3OC)n3c(nc4ccccc43)N2)cc1` (stereo not given) gave PMP22 txn prim inconclusive, p53null 32C kill 14.1µM, pS6 MEF inh inactive, S16 F2sN tox inconclusive, p53null 39C tox inconclusive and OvCa metastasis inactive.
For Cn1c(=O)c2c(nc(NCc3ccccc3)n2Cc2ccccc2Cl)n(C)c1=O the results were PMP22 txn prim inactive, p53null 32C kill inactive, pS6 MEF inh inactive, S16 F2sN tox inconclusive, p53null 39C tox inactive and OvCa metastasis inactive.
CCc1c(C)sc2c1CCN(Cc1ccccc1F)C2c1ccccc1 (stereo not given) was read as PMP22 txn prim 3.4µM, p53null 32C kill inactive, pS6 MEF inh inactive, S16 F2sN tox 8.9µM, p53null 39C tox inactive and OvCa metastasis inactive.
